Reference: PubChem BioAssay (NCI)
About 83,000 compounds went through this panel and 20% of them were active in at least one assay; those are over-represented in the sample as a whole.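 48-hour exposure, single concentration, 96-well plates; percent growth endpoint where 0 means no net growth. Active: below 10.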 Unmarked numbers belong to inactive results. Activity calls are given as the source filed them.

Columns and labels:
Assay in all cases: NCI-60 one-dose screen, 48 h (100 = growth as untreated, 0 = no growth, -100 = all killed)
Details in all cases: 10 µM unless noted
SR leukemia = test system: SR leukemia
RPMI-8226 leukemia = test system: RPMI-8226 leukemia
OVCAR-8 ovarian = test system: OVCAR-8 ovarian
OVCAR-5 ovarian = test system: OVCAR-5 ovarian
OVCAR-4 ovarian = test system: OVCAR-4 ovarian
SK-OV-3 ovarian = test system: SK-OV-3 ovarian
IGROV1 ovarian = test system: IGROV1 ovarian
OVCAR-3 ovarian = test system: OVCAR-3 ovarian
HS 578T breast = test system: HS 578T breast
NCI/ADR-RES ovarian = test system: NCI/ADR-RES ovarian
T-47D breast = test system: T-47D breast
BT-549 breast = test system: BT-549 breast
MDA-MB-435 melanoma = test system: MDA-MB-435 melanoma
SW-620 colon = test system: SW-620 colon
MCF7 breast = test system: MCF7 breast
HCT-116 colon = test system: HCT-116 colon
HCC-2998 colon = test system: HCC-2998 colon
KM12 colon = test system: KM12 colon

| Compound | growth (SR leukemia) | growth (RPMI-8226 leukemia) | growth (OVCAR-8 ovarian) | growth (OVCAR-5 ovarian) | growth (OVCAR-4 ovarian) [%] | growth (SK-OV-3 ovarian) | growth (IGROV1 ovarian) | growth (OVCAR-3 ovarian) | growth (HS 578T breast) | growth (NCI/ADR-RES ovarian) | growth (T-47D breast) | growth (BT-549 breast) | growth (MDA-MB-435 melanoma) | growth (SW-620 colon) | growth (MCF7 breast) | growth (HCT-116 colon) | growth (HCC-2998 colon) | growth (KM12 colon) |
| --- | --- | --- | --- | --- | --- | --- | --- | --- | --- | --- | --- | --- | --- | --- | --- | --- | --- | --- |
| CCN(C(=O)N1CCN(c2cc3c(cc2F)c(=O)c(C(=O)O)cn3C2CC2)CC1)c1nc(-c2ccc(C)cc2)cs1 | 17.2% | 14.8% | 11.5% | 21.7% | 31.5 | -10.4% (active) | 6.38% (active) | 9.01% (active) | 18.3% | 2.74% (active) | 25.5% | -11.3% (active) | 16.2% | 18.5% | 6.09% (active) | 12.4% | 21.1% | 10.6% |
| CCCCCCC(=O)Nc1ncc(Cc2ccc(C)cc2)s1 | 20.4% | 40.1% | 45.5% | 58.1% | 50.1 | 31.8% | 44.2% | 8.65% (active) | 21.7% | 29% | 35.4% | 59.1% | -25.9% (active) | 22.4% | 24.7% | 33.3% | 70.3% | 30.7% |
| COc1ccc(NC(=O)c2ccc(C(=O)Nc3ccc(OC)cc3OC)cc2)c(OC)c1 | 87.9% | 80.1% | 44.5% | 81.2% | 88.2 | 43.8% | 54.7% | 90.6% | 39.3% | 79.6% | 71.9% | 43.6% | 93.3% | 97.9% | 75.2% | 78.1% | 72.2% | 103% |
| COc1ccc2nc(SCC(=O)Nc3ccccc3C)[nH]c2c1 | 89.5% | 90.1% | 94.2% | 99.6% | 95.2 | 105% | 103% | 107% | 90.9% | 99% | 84.2% | 97.6% | 97% | 99.4% | 90.7% | 98.9% | 106% | 101% |
| COc1ccc(C(c2cc(OC)c(OC)c(OC)c2)N2CCCC2)cc1 (centres undefined) | 23.9% | 97.4% | 95.6% | 92.6% | 101 | 77.5% | 82.9% | 66.6% | 80.4% | 69.4% | 89.8% | 81.6% | -21.8% (active) | 47.8% | 64.1% | 62.3% | 89.1% | 43.9% |
| Cc1ccc(/C=C2\CN(C(=O)C(Cl)Cl)C/C(=C\c3ccc(C)cc3)C2=O)cc1 | 1.68% (active) | -19.3% (active) | 4.74% (active) | -44.6% (active) | 25 | 29% | -58.8% (active) | -97.8% (active) | 9.67% (active) | 8.57% (active) | -29% (active) | -15.3% (active) | -75.1% (active) | -66.6% (active) | -32.1% (active) | -84.6% (active) | -89.6% (active) | -65.8% (active) |
| C=CCn1c(SCC(=O)Nc2ccc(C(=O)/C=C/c3ccc(OC)cc3)cc2)nnc1-c1ccccc1 | 85.3% | 5.8% (active) | 101% | 82.7% | 77.4 | 106% | 84.9% | 89.5% | 100% | 89.1% | 57.3% | 43.8% | 49% | 97.7% | 20% | 9.87% (active) | 102% | 82.6% |
| COc1ccc(C(C)=O)cc1S(N)(=O)=O | 104% | 98.9% | 96.6% | 102% | 101 | 115% | 108% | 108% | 91.6% | 98.1% | 105% | 95.6% | 99.3% | 103% | 96.4% | 89% | 98.3% | 103% |
